In PMC5540273 (PLoS ONE, 2017):

Each molecule was assayed on AURKB. Conditions: concentration: 1 μM, replicates: in singlicate; n = 1.
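Further: KINOMEscan kinase panel screen.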

| SMILES | %Inh [%] |
| --- | --- |
| COc1cc(Nc2nccc(N3CCC(NS(=O)(=O)c4ccc(NC(C)=O)cc4)CC3)n2)cc(OC)c1OC [GSK1379825] | 71 |
| Cc1cc(-c2ccnc(Nc3cccc(C#N)c3)n2)cc(C)c1O [GSK1440913] | 19 |
| Cc1ccc(C)c(NC(=O)Nc2ccc(C)c(-c3ccc(C(=O)Nc4ccncc4)cc3)c2)c1 [GSK1398473] | 21 |
| CN(C)CCNS(=O)(=O)c1ccc(-c2ccnc3[nH]ccc23)cc1 [GSK977620] | 57 |
| O=C(Nc1n[nH]c2nc(-c3cccc(O)c3)ccc12)C1CC1 [SB-711805] | 19 |
| COc1cccc(C2=C(Nc3cccc(O)c3)C(=O)NC2=O)c1 [SB-390771] | 24 |
| CSc1ccc(NC2=C(c3ccc(Cl)cc3)C(=O)NC2=O)cc1 [SB-317658] | 9 |
| Cc1ccc(O)cc1Nc1ccnc2cc(-c3ccc(CN4CCCCC4)o3)ccc12 [GW557777] | 0 |
| Fc1cc(Cl)ccc1Nc1ccnc2cc(-c3ccc(CN4CCOCC4)o3)ccc12 [GW560109] | 35 |
| COC(=O)Nc1nc2ccc(Oc3ccc(NC(=O)Nc4cc(C(F)(F)F)ccc4F)cc3)cc2[nH]1.Cl [GW654607] | 92.3 |
| CN(c1ccc(NC(=O)N2CCN(CCCN3CCOCC3)CC2)cc1)c1ccnc(Nc2ccc(CS(C)(=O)=O)cc2)n1.Cl [GW830899] | 76 |
| CCn1c(-c2nonc2N)nc2c(-c3ccccc3)ncc(OCCCN)c21.O=C(O)C(F)(F)F.O=C(O)C(F)(F)F [GSK260205] | 36 |
| COc1cc(Nc2nccc(N3CCC(NC(=O)Nc4ccc5c(c4)OCO5)C3)n2)cc(OC)c1OC (stereo not shown) [GSK1379766] | 69 |
| Cc1ccc(NC(=O)c2ccnc(N3CCCCC3)c2)cc1-c1ccc(C(=O)NCC2CC2)cc1 [GW775610] | 25 |
| COC(=O)Nc1nc2ccc(Oc3ccc(CC(=O)Nc4cc(C(F)(F)F)ccc4F)cc3)cc2[nH]1 [GW680903] | 60 |
| COc1ccc(NC(=O)c2ccoc2)cc1-c1ccc(C(=O)NCC2CC2)cc1 [GW810437] | 33 |
| Cc1cccc(Nc2nc(NCCN)ncc2C(N)=O)c1 [GSK1292139] | 0 |
| Cl.N#CCc1ccc(Nc2nccc(Nc3ccc(Oc4ccccc4)cc3)n2)cc1 [GW639905] | 31 |
| Fc1cc(Cl)ccc1Nc1ccnc2cc(-c3ccc(CN4CCSCC4)o3)ccc12 [GW560106] | 0 |

| SMILES | %Inh [%] |
| --- | --- |
| NCCC(NC(=O)c1cc(Br)c(-c2ccnc3[nH]ccc23)s1)c1ccccc1.O=C(O)C(F)(F)F.O=C(O)C(F)(F)F (stereo not shown) [GSK1307810] | 13 |
| O=C(O)C(F)(F)F.O=c1[nH]ccc2nc(N[C@@H]3CCNC3)nc(Nc3ccc4c(c3)S(=O)(=O)CC4)c12 [GSK2181306] | 72 |
| Cc1ccccc1CC(=O)N1CCc2cc(-c3cn(C)c4ncnc(N)c34)ccc21 [GSK2603346] | 92 |
| CCNC(=O)/C=C/c1n[nH]c2cc(Sc3ccccc3C(=O)NC)ccc12 | 97.4 |
| Nc1ncc(-c2ccc3nccc(-c4ccncc4)c3c2)cc1S(=O)(=O)N1CCCCC1 [GSK1693850] | 31 |
| CS(=O)(=O)c1cccc(CNc2nc(Nc3ccc4c(c3)CCC(=O)N4)ncc2C(F)(F)F)c1 | 96.7 |
| COc1ccc(C)c(Nc2ccnc(Nc3ccc(-c4cnc[nH]4)cc3)n2)c1.Cl [GW784041] | 8 |
| O=C(O)C(F)(F)F.O=c1[nH]ccc2nc(N[C@@H]3CCNC3)nc(Nc3cc(Cl)cc(Cl)c3)c12 [GSK2188764] | 75 |
| Cl.Cl.NC(CNC(=O)c1cc(Br)c(-c2ccnc3[nH]ccc23)s1)c1ccccc1 (stereo not shown) [GSK1322949] | 35 |
| COC(=O)Nc1nc2cc(Oc3ccc(NC(=O)Nc4cccc(SC)c4)cc3)ccc2[nH]1.Cl [GW697999] | 92.5 |
| CCOc1nccc(-c2c(-c3ccc(F)cc3)ncn2C2CCNCC2)n1 [SB-249175] | 59 |
| Cl.Cl.NCC(NC(=O)c1cc(-c2cccnc2)c(-c2ccnc3[nH]ccc23)s1)c1ccccc1 (stereo not shown) [GSK1323434] | 19 |
| Nc1ncnc2scc(-c3ccc(NC(=O)Cc4cc(F)ccc4F)cc3)c12.O=C(O)C(F)(F)F [SB-731254-M] | 98.6 |
| Cn1cc(-c2ccc3c(c2)CCN3C(=O)Cc2cc(F)cc(C(F)(F)F)c2)c2c(N)ncnc21 [GSK2635225] | 56 |
| COc1cccc2c(-c3ccncc3)c(-c3ccc(F)cc3)nn12 [GW468513] | 0 |
| COc1cccc(NC(=O)NCCNc2ccnc(Nc3ccc(F)cc3)n2)c1 [GSK1379879] | 40 |
| Cn1cc(-c2ccc3c(c2)CCN3C(=O)Cc2cc(F)cc(F)c2F)c2c(N)ncnc21 [GSK2634140] | 92.6 |
| CN(C)CCOc1ccc(-c2cc(-c3ccc(Cl)c(O)c3)c(-c3ccncc3)[nH]2)cc1.Cl.Cl [SB-684387] | 0 |
